# Screening data deposited in PubChem BioAssay by National Center for Advancing Translational Sciences (NCATS).
# ALDH1A1 block: inhibitors of human aldehyde dehydrogenase 1A1; P00352; 220,000 tested, 7.3% active; Purified ALDH1A1, NADH fluorescence, propionaldehyde substrate; Potency, µM (top dose mostly 75.3 µM), for inactives: at the highest dose activity, negative = inhibition, hits mostly inhibitors;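 note: plate controls were no enzyme wells and a reference inhibitor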
# Target sequence (P00352 whole entry, looked up): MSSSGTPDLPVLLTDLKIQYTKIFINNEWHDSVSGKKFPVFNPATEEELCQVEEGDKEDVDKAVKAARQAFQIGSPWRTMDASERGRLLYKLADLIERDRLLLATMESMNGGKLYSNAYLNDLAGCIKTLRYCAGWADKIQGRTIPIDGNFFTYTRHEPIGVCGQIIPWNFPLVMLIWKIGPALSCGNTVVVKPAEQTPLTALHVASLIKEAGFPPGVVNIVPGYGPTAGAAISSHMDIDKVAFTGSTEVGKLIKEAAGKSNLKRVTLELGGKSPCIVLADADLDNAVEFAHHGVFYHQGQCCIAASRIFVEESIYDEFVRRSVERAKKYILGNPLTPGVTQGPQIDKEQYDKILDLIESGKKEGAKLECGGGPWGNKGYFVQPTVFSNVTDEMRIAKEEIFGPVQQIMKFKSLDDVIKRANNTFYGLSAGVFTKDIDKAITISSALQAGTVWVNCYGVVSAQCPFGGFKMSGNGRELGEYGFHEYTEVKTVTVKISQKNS
# HPGD block: blocks human HPGD enzyme activity. P15428. purified HPGD, NADH fluorescence kinetic, PGE2 substrate. Potency, µM, inactives show top-dose activity change, negative = inhibition, hits mostly inhibitors. 150,000 tested, 4.3% active. AID 894
# Target sequence (P15428 whole entry, looked up): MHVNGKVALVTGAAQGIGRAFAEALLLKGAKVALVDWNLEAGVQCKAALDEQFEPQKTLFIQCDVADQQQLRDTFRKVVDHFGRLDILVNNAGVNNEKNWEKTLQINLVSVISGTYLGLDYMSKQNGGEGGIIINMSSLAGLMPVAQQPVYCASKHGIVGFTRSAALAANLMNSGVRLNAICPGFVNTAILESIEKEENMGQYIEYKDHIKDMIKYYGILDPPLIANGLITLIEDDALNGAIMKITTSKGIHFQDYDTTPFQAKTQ
#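 20 nM HPGD preincubated 15 min at room temperature with compound in 50 mM Tris-HCl pH 8, 0.01% Tween 20. Started with 1 mM NAD+ and 30 uM prostaglandin E2; NADH fluorescence (360/450 nm) read 5 times over 30-s intervals, last minus first.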
# Lamin A splicing: modulators of lamin A splicing | 200,000 tested, 0.01% active | Potency, µM (titrated, usually from 46.1 µM), without a hit: top-dose ratio change, negative = inhibition, usual class: inhibitors | HeLa LMNA splicing GFP/RFP minigene ratio, 48 h | AID 1487; active = well fitted inhibition curve with a large enough effect in the signal ratio, with a control signal flat, not every such curve was filed as active; inconclusive = small, poorly fitted or top-dose-only effect, or effect the other way, or a change in a side signal; the % refers to the signal ratio
#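 S3 HeLa cells stably expressing lamin A-EGFP splicing minigene plus DsRed2, 600 cells/well, 48 h compound exposure at 37C. Laser-scanning cytometry; analysed as GFP (500-530 nm)/RFP (575-640 nm) total intensity ratio; 0.5% DMSO vehicle.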
# KinaseGlo FLuc: counter-screen: inhibitors of Kinase-Glo firefly luciferase; Kinase-Glo luciferase, ATP luminescence, 8 min; 200,000 tested, 0.28% active; Q27757; Potency, µM (titrated, usually from 38.3 µM), inactives show at the top dose activity change, negative = inhibition, hits mostly inhibitors; active = well fitted curve in the direction sought with a large enough effect; inconclusive = small, poorly fitted or top-dose-only effect, or another doubt; inactive = no such curve, though single readings can be large; an effect the other way counts as inactive or inconclusive; note: nearly all actives have a fitted effect of over 60% in size
#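 Light output from Kinase-Glo luciferase with luciferin and 10 uM ATP in 50 mM imidazole pH 7.2, KCl, MgCl2, Tween 20, BSA; compound pin-delivered, 8-min ambient incubation, then luminescence read.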
# IMPase Li cell: cell-permeable IMPase inhibitors with lithium potentiation | 210,000 tested, 0.35% active | CHO-M1 cells, IP1 TR-FRET (IP-One), carbachol + lithium | Potency, µM (series often up to 59.4 µM), inactives show top-dose activity, negative = IMPase inhibition, usual class: inhibitors; active = well fitted curve in the direction sought with a large enough effect; inconclusive = small, poorly fitted or top-dose-only effect, or another doubt; inactive = no such curve, though single readings can be large; an effect the other way counts as inactive or inconclusive;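 note: IP1 builds up when IMPase is blocked and the TR-FRET signal falls; plate controls were basal vehicle for no effect and high inhibitor control for full effect; nearly all actives have a fitted effect of over 50% in size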
#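 Lithium-sensitised IP1 accumulation assay; M1-expressing CHO cells treated 30 min at 37C with compound. Competitive antibody detection by time-resolved FRET followed a 10 min room-temperature lysis step.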
# * marks the source's active call; other numbers are inactive results; ? = inconclusive; · = no result shown; [ ] = another dose, or the depositor's remark. Compounds with a hit are over-represented: about 9% of the library has one in this group of screens. Unless noted, calls come from the whole dose curve; as a rule, active = well fitted inhibition curve with a large enough effect (not every such curve was filed as active); inconclusive = small, poorly fitted or top-dose-only effect, or another doubt; inactive = no such curve, though single readings can be large or run the other way. Unless noted, % is set by controls: 0 for no effect and ±100 for the full control effect; potency is the fitted concentration of half-maximal effect.
SMILES,ALDH1A1 block,HPGD block,Lamin A splicing,KinaseGlo FLuc,IMPase Li cell
CCC(CC)NC(=O)COC(=O)CCC(=O)c1ccc(Cl)cc1,-9%,·,-8%[46 µM],0%,2%
O=C(c1ccccc1)N1CCC(c2nc3c(nnn3Cc3ccccc3Cl)c(=O)[nH]2)CC1,?,11µM*,6%,0%,33%[38.3 µM]
CC(C)N(C)S(=O)(=O)c1ccc(Cl)c(C(=O)O)c1,1%,·,·,1%,2%
Cc1ccc(CN2CCN(CCCc3ccccc3)CC2CCO)cc1 (stereo not drawn),28µM*,·,-23%[46 µM],4%,28%
O=C(O)c1cnc(-c2ccccc2)nc1Sc1ccccc1Cl,3%,14µM*,4%,3%,-7%[38.3 µM]
O=C1CC(C(=O)NC2CCCCC2)C2(CCCCC2)O1 (stereo not drawn),4%,·,8%[46 µM],1%,6%
CCc1nc2ccccc2n1CC1CC1(Cl)Cl (stereo not drawn),8%,·,?,6%,10%
CC(=O)N1CCC2(CC1)CN(Cc1ccc(C#N)cc1)C2,-3%,-10%,·,-1%,4%
CCOC(=O)c1ccc(NC(=O)CC2OCCN(CC)C2=O)cc1 (stereo not drawn),1.8µM*,-5%,-12%,-1%,21%[38.3 µM]
CCOc1ccc(CN2CCNC(=O)C2CC(=O)NCCC2=CCCCC2)cc1 (stereo not drawn),?,·,·,-1%,6%
Cc1ccc(C2NC(=S)NC3=C2C(=O)CCC3)cc1 (stereo not drawn),?,·,1%[46 µM],-3%,-1%
COc1cccc(-c2cc3nc(-c4ccccc4)cc(N4CCC5(CC4)OCCO5)n3n2)c1,?,?,2%,0%,11µM*
COc1cc(SC)ccc1C(=O)N1CCN(c2ccccc2)CC1,-5%,·,-9%[46 µM],-1%,-1%
N#CCCN(/N=C/c1cccnc1)C1=NS(=O)(=O)c2ccccc21,2µM*,·,?,-1%,9%
CC1(c2ccccc2)CC(C)(C)N2C(=O)C(=O)c3cccc1c32 (stereo not drawn),0.5µM*,·,-20%[46 µM],2%,12%
CC(Oc1ccc(-c2nccc(-c3ccccn3)n2)cc1)C(=O)NN (stereo not drawn),18µM*,-5%,1%,-2%,16%[38.3 µM]
Cc1cccc(-c2noc(-c3ccccc3C(=O)NCC3CCCO3)n2)c1 (stereo not drawn),16µM*,-8%,-2%,-5%,14%[38.3 µM]
Cc1nc2c(c(SCC(=O)Nc3ccccc3C(F)(F)F)n1)CCC2,·,·,3%[46 µM],·,·
Oc1c(C(Nc2cccc(C(F)(F)F)c2)c2cccnc2)ccc2cccnc12 (stereo not drawn),20µM*,-9%,-11%,-3%,11%
O=C(c1ccccc1)c1cc(F)c(N2CCOCC2)cc1Cl,1%,20µM*,16%,-1%,11%[38.3 µM]
Cc1ccc(-n2nc3c(c2NC(=O)c2c(-c4ccccc4Cl)noc2C)CS(=O)(=O)C3)c(C)c1,?,-6%,-7%,3%,12%
CCC(CC)C(=O)NCc1ccccc1Cl,20%,-16%,-6%,0%,-9%[38.3 µM]
O=C(NCCN1CCOCC1)C1CCC(CNS(=O)(=O)c2ccccc2)CC1 (stereo not drawn),13µM*,-12%,-6%,2%,2%
C/C(=N\NC(=O)CNc1ccc(F)cc1)c1cc2ccccc2o1,11µM*,·,-4%[46 µM],-1%,31%
COc1ccccc1CN1C[C@@H]2C[C@@H](C3=Cc4cc(Cl)ccc4OC3)N3CCC[C@@]23C1=O,-7%,·,·,·,25%
SMILES,ALDH1A1 block,HPGD block,Lamin A splicing,KinaseGlo FLuc,IMPase Li cell
COc1ccc2c(c1)CCC1=C2NC(=S)NC1c1ccc(N(C)C)cc1 (stereo not drawn),2.8µM*,·,?,-4%,5%
Cc1ccccc1NC(=O)c1ccc(NC(=O)C2CC(=O)OC23CCCCC3)cc1 (stereo not drawn),?,·,·,-3%,5%
CNc1oc(C)nc1S(=O)(=O)c1ccc(C)cc1,?,-7%,14%,-5%,-14%[38.3 µM]
CN=C1S/C(=C\c2cc(C)n(-c3ccccc3F)c2C)C(=O)N1C,18µM*,22µM*,?,-18%,26%
C[n+]1cc[nH]c1SCC(=O)c1ccccc1,25µM*,-8%,-6%,-25%,-14%[38.3 µM]
N#CCN1CCC(c2cc(-c3ccco3)n[nH]2)CC1,22µM*,·,-5%[46 µM],-2%,?
COc1ccc(S(=O)(=O)CCC(=O)NCCc2ccc(C)cc2)cc1,25µM*,-11%,-4%,-2%,-2%[38.3 µM]
Cc1c(CCOC(=O)CC23CC4CC(CC(C4)C2)C3)sc[n+]1Cc1ccccc1,?,6%,4%,-5%,18%[38.3 µM]
COCc1nnc(NC(=O)CSc2ccc(C)cc2)s1,20µM*,28µM*,-11%,5%,-3%[38.3 µM]
COC(=O)CCC(=O)OC1(C)C(=O)C2=CN(Cc3ccccc3)C(c3ccc(OC)cc3)=CC2=C(Br)C1=O (stereo not drawn),-15%[13.5 µM],-3%,-5%[9.22 µM],-1%[7.66 µM],8%
COc1ccc(/C=C/C(=O)c2ccccc2)cc1Cn1nnc2ccccc21,?,16µM*,?,-1%,25%
Cc1ccc([N+](=O)[O-])cc1S(=O)(=O)Nc1ccc(N2CCOCC2)cc1,-9%,·,·,1%,7%
CSc1ccccc1NC(=O)COc1ccccc1Cl,-12%,25µM*,11%,-5%,14%[38.3 µM]
CN1C(=O)CC(Sc2ccccc2C(=O)O)C1=O (stereo not drawn),-15%,-5%,10%,-3%,-19%[38.3 µM]
CC(C)N1CCc2c(sc(NC(=S)NC(=O)c3ccccc3)c2C#N)C1,13µM*,?,-11%,0%,0%
Cc1nc(C)c(C(=O)C2=C(O)C(=O)N(CCN(C)C)C2c2cccs2)s1 (stereo not drawn),?,-24%,-3%,-2%,-8%[38.3 µM]
Cc1ccc(CSc2nnc(-c3ccc(NS(=O)(=O)c4ccccc4)cc3)o2)cc1,12%,-22%,?,1%,8%
Cn1c(=O)c2c(nc(SCC(=O)c3ccccc3F)n2C)n(C)c1=O,18µM*,·,·,-1%,-2%
Cc1ccc2nc(-c3cccnc3)oc2c1,?,?,4%,-7%,-3%[38.3 µM]
COc1ccc(Cl)cc1NC(=S)NCCc1ccc(S(N)(=O)=O)cc1,6.3µM*,·,·,·,·
O=C(Nc1ccncc1)C1COc2ccccc2O1 (stereo not drawn),-8%,-25%,-17%,0%,25%[38.3 µM]
N[C@@H](CSS(=O)(=O)O)C(=O)O,-1%,28µM*,·,1%,-6%
CSc1nc(O)c(C2OC(=O)c3ccccc32)c(=O)[nH]1 (stereo not drawn),-5%,-6%,5%,0%,-8%[38.3 µM]
CCn1c(SCC(=O)Nc2sc3c(c2C#N)CCCC3)nnc1-c1ccncc1,18µM*,-9%,-16%,2%,5%
CCc1cccc(C)c1NC(=O)Cn1ccn(Cc2ccc(Cl)cc2)c(=O)c1=O,·,·,3%[46 µM],·,·
O=C1C(Cl)=C(N2CCCCC2)C(=O)N1c1ccccc1Cl,?,-13%,-4%,0%,26%[38.3 µM]
C=CCOC(=O)C1=C[C@@H](c2csc3ccccc23)C[C@@H](OCc2ccc(CO)cc2)O1,25µM*,·,·,·,-4%
